Test results as given in PubChem BioAssay AID2459 (The Scripps Research Institute Molecular Screening Center, 2010).
The other results are listed elsewhere or left out. Unmarked numbers belong to inactive results. Calls of active or inactive are those of the source.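 Rule for the calls: active = average inhibition across triplicates above the hit cutoff set in the primary screen (cut at about 32% in these data); inactive = the rest.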

Each molecule was assayed against Female germline-specific tumor suppressor gld-1 (Caenorhabditis elegans) (UniProt Q17339) (assay: GLD-1/TGE RNA binding inhibitors, retest, confirmation, biochemical, fluorescence polarization, triplicate (AID 2459;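 note: 0% = GLD-1 with RNA probe and DMSO and 100% = wells lacking GLD-1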)). Details: GLD-1/FL-TGE RNA fluorescence polarization, at 5.96 µM, hits give high values.
Chain of Female germline-specific tumor suppressor gld-1 (Caenorhabditis elegans) (Q17339 whole entry, looked up): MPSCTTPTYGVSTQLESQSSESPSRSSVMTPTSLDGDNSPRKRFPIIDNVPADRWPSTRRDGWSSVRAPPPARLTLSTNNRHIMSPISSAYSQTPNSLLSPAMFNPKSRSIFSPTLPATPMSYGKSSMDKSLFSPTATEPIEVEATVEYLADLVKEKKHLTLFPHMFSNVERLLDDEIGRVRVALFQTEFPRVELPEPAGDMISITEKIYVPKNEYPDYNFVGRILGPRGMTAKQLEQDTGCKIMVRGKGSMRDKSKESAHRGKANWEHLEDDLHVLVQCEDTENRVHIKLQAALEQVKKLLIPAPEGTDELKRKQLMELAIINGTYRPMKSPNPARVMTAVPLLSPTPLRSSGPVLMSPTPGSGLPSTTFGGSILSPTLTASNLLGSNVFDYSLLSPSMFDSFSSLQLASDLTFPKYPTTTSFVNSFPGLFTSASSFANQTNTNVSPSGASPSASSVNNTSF
`CC1CC(C)CN(S(=O)(=O)c2cccc(C(=O)N3C(=O)c4cccc(N)c4C3=O)c2)C1` (stereo not given) gave an inhibition of 1.78%.
For `C=C1CCN([C@@H](Cc2ccccc2)C(=O)N2CCOCC2)S(=O)(=O)c2ccccc21`, the inhibition was -0.33%.
Molecule `O=C1c2ccccc2-c2ncnc3c(N4CCOCC4)cc(N4CCOCC4)c1c23` has an inhibition of -4.23%.
With `O=C1c2ccccc2C(=O)c2c1cccc2N1CCN(CCO)CC1` the inhibition was 16.5%.
In the case of `COC(=O)c1cc(CNC(=O)CC(C)c2ccccc2)ccc1OC` (stereo not given), the inhibition is reported as -6.47%.
`COc1cc(C(=O)NCc2ccc3c(c2)cc(C)n3C)cc(OC)c1OC` showed an inhibition of 5.96%.
With `CCOc1cc(C2C(C(=O)OC)=CN(C3CCCC3)C=C2C(=O)OC)cc(Br)c1O` the inhibition was 31.8% (active).
`COC(=O)CCCC1=CC2=CC(=O)C(C)(OC(=O)c3cccs3)C(=O)C2=CN1c1cccc(C#N)c1` (stereo not given) gave an inhibition of 8.48%.
`Oc1ccc2ccccc2c1N=Nc1nccs1` was tested, and the inhibition was 8.17%.
In the case of `CCCn1c(C2CCCN2c2nc(-c3ccc(C)cc3)cs2)nc2cc(Cl)c(N3CCCCC3)cc21` (stereo not given), the inhibition is reported as -4.07%.
With `N#C/C(=C(\O)C(F)(F)F)c1nnc2n1CCCCC2` the inhibition was -8.93%.
For `O=c1[nH]cccc1-c1nc2ccccc2n1Cc1ccc(Cl)cc1`, the inhibition was -6.98%.
In the case of `CNC(=S)NNC(=O)c1oc2nc(-c3ccccc3)cc(-c3ccco3)c2c1N`, the inhibition is reported as -4.28%.
`CC(NC(=O)CSc1nc2c(cc1C#N)CN(C)CC2)c1ccccc1` (stereo not given) showed an inhibition of -6.45%.
For `COCCOC(=O)c1sc(=S)n(CCOC)c1N`, the inhibition was 47.7% (active).
Work on `Cc1cc2ccccc2n1CCC(=O)O` yielded an inhibition of 10.1%.
For `O=c1[nH]c(=O)c2nc3ccccc3nc2[nH]1`, the inhibition was 101% (active).
With `CCOc1ccc2nc(N3CCCN(C(=O)Nc4ccccc4C)CC3)c(C#N)cc2c1` the inhibition was 52.2% (active).
`CN(CCOc1ccccc1)C(=O)c1cc(-c2ccco2)nc2ccccc12` showed an inhibition of -3.07%.
In the case of `Cc1ccccc1Nc1nc(N)nc(CSc2nnc3ccccn23)n1`, the inhibition is reported as -3.26%.
`N#CC1=C(N)C(C#N)(C#N)[C@H](c2ccsc2)[C@H]2COCC=C12` was tested, and the inhibition was 7.34%.
In the case of `CN(C)c1ccc(Nc2c3c4c(cccc4n(C)c2=O)C(=O)c2ccccc2-3)cc1`, the inhibition is reported as 63.3% (active).
In the case of `CCCN(CC(=O)Nc1ccccc1OC)C(=O)CCC(=O)c1ccc(F)cc1`, the inhibition is reported as -0.97%.
`Cc1ccc(C)c(S(=O)(=O)N2CCN(C(=O)Nc3ccccc3)CC2)c1` gave an inhibition of 2.41%.
`COc1ccc2[nH]c(C)c(CCN(Cc3cccs3)C(=S)Nc3ccccc3OC)c2c1` showed an inhibition of -3.16%.
`COc1ccc(-c2nc(CS(=O)CC(=O)NCc3ccccn3)c(C)o2)cc1` (stereo not given) was tested, and the inhibition was 61.1% (active).
`COc1ccc(Nc2ccc([N+](=O)[O-])cn2)cn1` gave an inhibition of 18.7%.
In the case of `COc1cc([C@H](Cc2ccccc2)NC(C)=O)oc(=O)c1`, the inhibition is reported as 25.8%.
With `COC(=O)c1sc(NC(=S)NC(=O)c2ccc(C)cc2)nc1C` the inhibition was -1.92%.
Molecule `Cc1ccc(/C=N/NC(=O)COc2ccccc2-c2ccccc2)cc1` has an inhibition of -5.49%.
